The source made the active and inactive calls. Unless noted, no rule for the calls is given here.

The nature of assay [1]: resazurin metabolic signal in HepG2 cells – cell-based, resazurin fluorescence, 24 h, PK04 Diversity Set, profiling panel (AID 1172). The following applies: HepG2 viability, higher = more signal. (Alamar Blue is a resazurin reagent that responds to reducing activity.)
Assay [2] can be described thus: budding yeast growth changes without added modifier – OD600, strain BY4716, 24 h, basal condition, primary screen (AID 1173). The following applies: S. cerevisiae BY4716 growth, OD600, 24 h; higher = more signal, called active from +8 up or from −8 down.
Assay [3] in a line: viability profiling in MM1S myeloma cells – cell-based, resazurin fluorescence, basal, 24 h, PK04 Diversity Set, profiling panel (AID 1174). The conditions noted are these: higher = more signal, called active from +8 up or from −8 down.
The target in assay [4] is Dihydroorotate dehydrogenase (quinone), mitochondrial (Plasmodium falciparum (isolate 3D7)) (UniProt Q08210). Nature of the assay: inhibition of P. falciparum DHODH – biochemical, C-terminal His tag, absorbance 600 nm, primary screen (AID 1175).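 Also: recombinant parasite enzyme with a five histidine tag at its C terminus.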 The conditions noted are these: PfDHODH enzyme, DCIP absorbance 600 nm; higher = more signal, called active from +8 up or from −8 down.
Sequence of Dihydroorotate dehydrogenase (quinone), mitochondrial (Plasmodium falciparum (isolate 3D7)) (Q08210 whole entry, looked up): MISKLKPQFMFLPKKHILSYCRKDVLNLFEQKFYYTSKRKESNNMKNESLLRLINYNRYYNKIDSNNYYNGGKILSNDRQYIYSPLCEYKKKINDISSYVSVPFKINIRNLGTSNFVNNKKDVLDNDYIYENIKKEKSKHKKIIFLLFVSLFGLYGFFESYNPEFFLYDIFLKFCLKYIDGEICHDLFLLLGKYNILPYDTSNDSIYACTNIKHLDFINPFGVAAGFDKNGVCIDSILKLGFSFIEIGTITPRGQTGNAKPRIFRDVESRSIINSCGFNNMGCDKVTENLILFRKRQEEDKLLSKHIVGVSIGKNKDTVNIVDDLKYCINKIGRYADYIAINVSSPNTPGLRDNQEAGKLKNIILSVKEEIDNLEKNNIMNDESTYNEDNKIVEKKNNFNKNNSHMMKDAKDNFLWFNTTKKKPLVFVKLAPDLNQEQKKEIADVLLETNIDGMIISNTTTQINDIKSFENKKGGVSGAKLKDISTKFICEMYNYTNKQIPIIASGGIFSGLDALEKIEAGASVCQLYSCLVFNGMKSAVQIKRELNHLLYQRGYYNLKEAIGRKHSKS

Assay [5] is described as follows: inhibition of PAO1 biofilm formation – strain PAO1, LB-PBS medium, absorbance 600 nm, primary screen (AID 1176). The conditions noted are these: P. aeruginosa PAO1 growth/biofilm, A600, 12 h; higher = more signal.
A short description of assay [6]: growth modulation of vineyard yeast isolate – strain RM11-1a, OD600, basal, 24 h, primary screen (AID 1177).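 Also: cultures grown under basal conditions with no added stressor.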 The conditions noted are these: S. cerevisiae RM11-1a growth, OD600, 24 h; higher = more signal, called active from +8 up or from −8 down.
The nature of assay [7]: growth of efflux-deficient E. coli DRC39 – strain DRC39, OD650, 24 h, E. coli filamentation inducers, primary screen (AID 1178).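 Also: growth measured as culture turbidity by optical density at 650 nm.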 The following applies: E. coli DRC39 acrAB, higher = more signal, called active from +8 up or from −8 down.
The nature of assay [8]: growth of efflux-deficient E. coli DRC39 – strain DRC39, OD650, 48 h, E. coli filamentation inducers, primary screen (AID 1179).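 Also: screen aims at cell division blockers that make cells filament.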 The conditions noted are these: E. coli DRC39 delta-acrAB growth, higher = more signal, called active from +8 up or from −8 down.
Assay [9] is described as follows: viability profiling in RPMI8226 myeloma cells – cell-based, resazurin fluorescence, basal, 24 h, PK04 Diversity Set, profiling panel (AID 1180).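 Also: RPMI8826 multiple myeloma cell line at 5000 cells per well.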 The following applies: higher = more signal.
For assay [10], the target named is E3 ubiquitin-protein ligase XIAP (Homo sapiens) (UniProt P98170). Nature of the assay: small molecules binding XIAP protein – biophysical, small-molecule microarray, fluorescence 635 nm, primary screen (AID 1181).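 Also: score merges 667 nm emission and signal to noise over triplicate slides.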 The conditions noted are these: higher = more signal.
Sequence of E3 ubiquitin-protein ligase XIAP (Homo sapiens) (P98170 whole entry, looked up, the tested form may be a part): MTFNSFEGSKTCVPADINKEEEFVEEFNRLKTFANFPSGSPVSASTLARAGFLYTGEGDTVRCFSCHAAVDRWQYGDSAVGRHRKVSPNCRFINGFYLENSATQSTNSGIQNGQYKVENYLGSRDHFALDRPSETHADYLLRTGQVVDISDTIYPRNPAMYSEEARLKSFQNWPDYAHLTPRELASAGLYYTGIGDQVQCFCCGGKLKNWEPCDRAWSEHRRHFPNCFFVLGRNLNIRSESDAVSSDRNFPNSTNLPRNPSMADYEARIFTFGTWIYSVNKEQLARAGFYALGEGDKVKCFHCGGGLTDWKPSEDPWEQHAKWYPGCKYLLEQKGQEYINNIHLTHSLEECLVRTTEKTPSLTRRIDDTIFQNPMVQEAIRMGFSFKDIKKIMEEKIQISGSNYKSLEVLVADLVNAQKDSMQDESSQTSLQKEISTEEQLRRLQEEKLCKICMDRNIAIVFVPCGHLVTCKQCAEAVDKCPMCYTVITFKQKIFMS
For assay [11], the system named is XIP peptide (Xip251-270) binding. Nature of the assay: XIP fragment 251-270 binding compounds – biochemical, small-molecule microarray, fluorescence 635/667 nm, 0.1 µg/mL protein, primary screen (AID 1182). The conditions noted are these: fluorescent protein binding, 635 nm, higher = more signal, called active from +8 up or from −8 down.
In assay [12] the test system is XIP peptide (Xip251-270). The assay can be described thus: compounds binding XIP fragment 251-270 – biochemical, small-molecule microarray, fluorescence 635/667 nm, 0.5 µg/mL protein, primary screen (AID 1183). The conditions noted are these: fluorescence 635 nm, higher = more signal.
A short description of assay [13]: blood-stage malaria parasite viability loss – strain 3D7, DAPI fluorescence, 100 nL, primary screen (AID 1184).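 Also: parasites grown inside human red blood cells in medium with human serum.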 The following applies: P. falciparum 3D7 growth, 3 d, higher = more signal.
In assay [14] the target is Homeobox protein Hox-A13 (Mus musculus) (UniProt Q62424). The assay can be described thus: disruptors of Hoxa13 oligonucleotide interaction – biochemical, fluorescence polarization, labeled oligonucleotide, primary screen (AID 1185). The conditions noted are these: Hoxa13:DNA binding, 15 min, higher = more signal, called active from +8 up or from −8 down. For orientation: In fluorescence polarisation assays a small probe gives low polarisation when free and higher when bound to something large.
Sequence of Homeobox protein Hox-A13 (Mus musculus) (Q62424 whole entry, looked up): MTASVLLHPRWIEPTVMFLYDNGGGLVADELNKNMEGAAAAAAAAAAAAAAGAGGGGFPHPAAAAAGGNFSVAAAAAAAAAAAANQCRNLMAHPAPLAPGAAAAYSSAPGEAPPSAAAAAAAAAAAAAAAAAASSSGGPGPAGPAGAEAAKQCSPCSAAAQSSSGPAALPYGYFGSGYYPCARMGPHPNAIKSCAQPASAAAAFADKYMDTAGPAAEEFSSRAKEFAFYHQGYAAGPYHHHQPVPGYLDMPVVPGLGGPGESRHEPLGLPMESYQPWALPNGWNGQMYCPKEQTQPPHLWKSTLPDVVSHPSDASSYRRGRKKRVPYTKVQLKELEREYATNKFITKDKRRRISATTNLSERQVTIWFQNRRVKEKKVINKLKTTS

Assay [15] in a line: blockers of DNA damage checkpoint Chk1 activation – imaging, HeLa, hydroxyurea, phospho-Chk1 antibody, percent positive cells, primary screen (AID 1186). The conditions noted are these: hydroxyurea-induced phospho-Chk1 immunofluorescence imaging, higher = more signal.
Assay [16] can be described thus: blockers of DNA damage checkpoint Chk1 activation – imaging, HeLa, hydroxyurea, phospho-Chk1 nuclear intensity, primary screen (AID 1187). The following applies: hydroxyurea-induced phospho-Chk1 immunofluorescence imaging, higher = more signal.

Turning to `COCCOC(=O)N1C(=O)[C@@]2(c3cc(C#CCC(C(=O)OC)C(=O)OC)ccc31)[C@H](C(=O)Nc1nc3ccccc3s1)[C@H]1C(=O)O[C@H](c3ccccc3)[C@H](c3ccccc3)N1[C@@H]2c1ccc(O)cc1`, the z-score in assay [1] is -0.218; in assay [2], 0.945 (inactive); in assay [3], -0.0585 (inactive); in assay [5], 0.678 (inactive); in [6], 0.404 (inactive); in assay [7], 0.378 (inactive). Also, the z-score in [8] was -0.186 (inactive); in assay [9], -0.577; in [13], -1.52; in assay [14], -1.93 (inactive); in assay [15], 0.119 (inactive); in assay [16], 0.359 (inactive). The composite z-score in [4] is 0.863 (inactive); in assay [10], 0.286; in assay [11], 0.224 (inactive); in assay [12], 0.599.

Consider `C=CCOC(=O)[C@H]1[C@@H]2C(=O)O[C@@H](c3ccccc3)[C@@H](c3ccccc3)N2[C@@H](c2ccc(OCCOC(=O)[C@@H]3C[C@@H]4C(=O)N[C@@H](CCCCNC(C)=O)C(=O)N4[C@@H]3c3cccc(OCCO)c3)cc2)[C@]12C(=O)Nc1ccccc12`, for which the z-score in [1] was -0.16; in [2], 1.19 (inactive); in assay [3] it was 0.222 (inactive); in assay [5], 2.87 (inactive); in [6], 1.52 (inactive); in [7] it was 0.253 (inactive). In addition, the z-score in assay [8] is 0.0636 (inactive); in [9], 0.147; in assay [13] it was -1.55; in [14], -0.0913 (inactive); in assay [15] it was 0.321 (inactive); in assay [16], 0.0173 (inactive). Besides, the composite z-score in assay [4] is 0.277 (inactive); in assay [10] it was 0.0623; in [11], 0.785 (inactive); in [12] it was 0.824.

Regarding `COc1cc(OC)c(C(O)C2C=CC3C(=O)N(c4ccccc4)C(=O)C3N2Nc2ccc(C(C)C)cc2)cc1Br` (centres undefined), the z-score is 0.092 in assay [1]; -4.46 (inactive) in assay [2]; -0.263 (inactive) in [3]; 2.24 (inactive) in assay [5]; 0.171 (inactive) in assay [6]; 0.238 (inactive) in [7]. The z-score in [8] was 0.48 (inactive); in [9], 0.289; in [13], -0.0986; in assay [14], -1.37 (inactive); in assay [15], -0.78 (inactive); in [16], -0.639 (inactive). The composite z-score in assay [4] was 0.145 (inactive); in assay [10], 0.0838; in assay [11], 0.242 (inactive); in assay [12] it was 0.785.

In the case of `CCCCC(=C=CC[C@H](O)c1ccc(CO)o1)CCO`, the z-score is -0.585 in assay [1]; -0.976 (inactive) in [2]; 0.0305 (inactive) in [3]; 0.224 (inactive) in assay [5]; 0.648 (inactive) in [6]; -0.312 (inactive) in assay [7]. Also, the z-score in assay [8] was -0.409 (inactive); in [9] it was -0.34; in assay [13] it was 1.13; in assay [14] it was -4.55 (inactive); in assay [15], 0.818 (inactive); in assay [16] it was 0.392 (inactive). For the same compound, the composite z-score was -0.776 (inactive) in [4], -0.0663 in assay [10], 0.234 (inactive) in assay [11] and 0.552 in assay [12].

Regarding `O=C1[C@H]2C=C(I)[C@H](C[C@@H]2OCCCCCCO)[C@@]12CO2`, the z-score was 0.21 in assay [1]; -1.77 (inactive) in assay [2]; -0.394 (inactive) in assay [3]; 1.13 (inactive) in assay [5]; -0.473 (inactive) in [6]; -0.875 (inactive) in assay [7]. The z-score in assay [8] is -0.482 (inactive); in [9], -0.658; in assay [13], 1.09; in assay [14], -3.09 (inactive); in assay [15], -0.116 (inactive); in assay [16], -0.124 (inactive). In addition, the composite z-score is 0.742 (inactive) in assay [4], -0.109 in [10], -0.0604 (inactive) in assay [11] and 0.77 in [12].

As to `COC(=O)c1cccc([C@H]2OC(=CC(=O)OC(C)C)C[C@@H](c3cccc(C(=O)OC)c3)O2)c1`, the z-score in assay [1] was -0.674; in assay [2] it was -2.43 (inactive); in [3] it was -0.799 (inactive); in assay [5] it was 0.188 (inactive); in [6] it was -0.258 (inactive); in assay [7], -0.435 (inactive). The z-score was -0.0196 (inactive) in [8]; 0.0732 in assay [9]; -0.832 in [13]; -4.13 (inactive) in assay [14]; -0.504 (inactive) in assay [15]; -1.39 (inactive) in assay [16]. The composite z-score is -0.351 (inactive) in [4], 0.378 in assay [10], 0.308 (inactive) in assay [11] and 0.713 in assay [12].

As to `COc1ccc(C(=O)Nc2ccc3c(c2)[C@@]2(O[C@H](CCO)[C@@H]([Si](C)(C)c4ccc(OC)cc4)[C@@H]2C)C(=O)N3Cc2ccccc2)cc1`, the z-score in assay [1] is -2.52; in [2], -1.96 (inactive); in [3], -8.32 (active); in [5], 0.249 (inactive); in assay [6], 2.7 (inactive); in [7], -0.59 (inactive). Besides, the z-score in assay [8] was -0.927 (inactive); in assay [9], -5.58; in [13], -2.89; in assay [14] it was -1.54 (inactive); in assay [15], 0.0691 (inactive); in [16], 0.518 (inactive). Moreover, the composite z-score is -0.687 (inactive) in [4], -0.131 in assay [10], 0.396 (inactive) in [11] and 0.466 in assay [12].

In the case of `[N-]=[N+]=Nc1ccccc1C[C@@]1(C(=O)NCC(O)CO)N=C(c2ccc(OCCCO)cc2)O[C@@H]1c1ccccc1` (some centres undefined), the z-score was 0.559 in assay [1]; -2.46 (inactive) in [2]; 0.33 (inactive) in assay [3]; -0.456 (inactive) in assay [5]; 0.302 (inactive) in assay [6]; 0.443 (inactive) in assay [7]. The z-score in [8] was -0.0622 (inactive); in assay [9] it was 0.0762; in [13] it was -1.45; in [14] it was -5.72 (inactive); in assay [15], -0.416 (inactive); in assay [16] it was -0.145 (inactive). For the same compound, the composite z-score in [4] was 0.303 (inactive); in assay [10], 0.0049; in assay [11] it was 0.105 (inactive); in assay [12], 0.75.

As for `COc1ccc(C(O)C2C=CC3C(=O)N(c4ccccc4)C(=O)C3N2Nc2ccc(C#N)cc2)cc1OCc1ccccc1` (centres undefined), the z-score is -1.74 in [1]; 0.0151 (inactive) in [2]; -0.829 (inactive) in assay [3]; 1.45 (inactive) in assay [5]; -0.396 (inactive) in [6]; -0.933 (inactive) in assay [7]. For the same compound, the z-score is -0.0725 (inactive) in assay [8]; -0.756 in assay [9]; -0.474 in [13]; 0.712 (inactive) in assay [14]; -0.405 (inactive) in assay [15]; -0.669 (inactive) in assay [16]. In addition, the composite z-score in [4] was 0.94 (inactive); in [10] it was 0.44; in assay [11], 0.496 (inactive); in assay [12], 0.556.

Source of the values: PubChem BioAssay.
